In PubChem BioAssay (Tox21):
Several values for one entry are separate records, joined by “and”; a condition that tells them apart may be missing. Identical values can stand only once. Inconclusive results are not listed. A structure can be active in one record and inactive in another. Activity calls are given as the source filed them. Unless noted, calls follow the shape of the dose curve; as a rule, active = well fitted curve in the direction sought with a large enough effect in the repeat runs; inconclusive = weak or mixed curves; inactive = no such curve, though single readings can be large; an effect the other way counts as inactive or inconclusive.

Key:
[1] = qHTS assay to identify small molecule antagonists of the estrogen related receptor (ERR) signaling pathway from Tox21 library - cell viability counter screen (AID 1224834); also: nearly all actives have a fitted effect of over 30% in size; also: potency is read from the fitted curve at half-maximal effect
Outline: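 ERR reporter cells were plated 6 h before compound addition, then exposed to test compounds in DMSO for 17.5 h at 37 C. Viability was read as CellTiter-Fluor fluorescence after a 30-minute incubation at 37 C.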

[2] = molecular target: Luciferin 4-monooxygenase (Photinus pyralis) (UniProt P08659); experiment: qHTS assay to identify small molecule inhibitors of firefly luciferase (AID 1224835); also: nearly all actives have a fitted effect of over 25% in size; also: potency is read from the fitted curve at half-maximal effect
Chain of Luciferin 4-monooxygenase (Photinus pyralis) (P08659 whole entry, looked up): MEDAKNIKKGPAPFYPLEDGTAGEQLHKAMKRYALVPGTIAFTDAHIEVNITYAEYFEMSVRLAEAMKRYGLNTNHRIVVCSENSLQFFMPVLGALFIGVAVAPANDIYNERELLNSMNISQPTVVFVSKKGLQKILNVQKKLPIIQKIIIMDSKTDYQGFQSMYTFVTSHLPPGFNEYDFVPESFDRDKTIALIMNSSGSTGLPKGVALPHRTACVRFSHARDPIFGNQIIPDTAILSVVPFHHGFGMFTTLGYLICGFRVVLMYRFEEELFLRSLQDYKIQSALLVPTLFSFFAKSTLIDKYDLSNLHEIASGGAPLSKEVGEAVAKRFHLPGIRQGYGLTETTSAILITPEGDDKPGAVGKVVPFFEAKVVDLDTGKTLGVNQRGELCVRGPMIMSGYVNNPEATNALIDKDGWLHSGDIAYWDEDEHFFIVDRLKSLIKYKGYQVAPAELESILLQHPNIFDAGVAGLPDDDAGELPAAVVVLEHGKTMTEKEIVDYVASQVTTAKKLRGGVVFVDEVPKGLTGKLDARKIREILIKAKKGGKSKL
Outline: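 Biochemical qHTS: compounds run as interplate titrations against purified firefly enzyme, with D-luciferin and ATP each at its KM concentration. Light output recorded by CCD imaging.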

[3] = qHTS assay to identify small molecule agonists of the constitutive androstane receptor (CAR) signaling pathway - cell viability counter screen (AID 1224836); also: nearly all actives have a fitted effect of over 45% in size; also: potency is read from the fitted curve at half-maximal effect
Outline: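 23 h treatment, 37 C, 5% CO2. Cell line: HepG2 stably expressing hCAR with a CYP2B6-2.2kb construct. Co-treatment: PK11195, 0.75 uM final. Read-out: CellTiter-Fluor fluorescence intensity.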

[4] = qHTS assay to identify small molecule antagonists of the constitutive androstane receptor (CAR) signaling pathway - cell viability counter screen (AID 1224837); also: nearly all actives have a fitted effect of over 45% in size; also: potency is read from the fitted curve at half-maximal effect
Outline: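 HepG2 cells stably expressing hCAR and a CYP2B6-2.2kb reporter were plated and pre-incubated 4 hr at 37 C/5% CO2, then given compounds at 15 concentrations plus 50 nM CITCO (final). After 23 hr, viability was read by CellTiter-Fluor fluorescence.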

[5] = molecular target: Nuclear receptor subfamily 1 group I member 3 (Homo sapiens) (UniProt Q14994); experiment: qHTS assay to identify small molecule antagonists of the constitutive androstane receptor (CAR) signaling pathway (AID 1224838); also: nearly all actives have a fitted effect of over 40% in size; also: potency is read from the fitted curve at half-maximal effect
Chain of Nuclear receptor subfamily 1 group I member 3 (Homo sapiens) (Q14994 whole entry, looked up): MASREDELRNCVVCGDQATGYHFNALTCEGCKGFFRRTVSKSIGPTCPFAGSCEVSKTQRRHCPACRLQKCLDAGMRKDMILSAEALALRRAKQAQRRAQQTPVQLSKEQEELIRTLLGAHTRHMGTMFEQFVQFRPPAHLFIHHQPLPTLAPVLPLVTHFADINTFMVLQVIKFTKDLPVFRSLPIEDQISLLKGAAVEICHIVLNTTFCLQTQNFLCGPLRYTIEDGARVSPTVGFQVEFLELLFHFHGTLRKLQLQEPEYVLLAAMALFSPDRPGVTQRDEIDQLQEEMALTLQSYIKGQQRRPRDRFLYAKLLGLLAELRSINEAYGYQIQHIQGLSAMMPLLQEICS
Outline: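 HepG2 cells stably co-transfected with hCAR and a CYP2B6-2.2kb luciferase reporter were seeded 4 h before compound addition at 15 concentrations. Cells were stimulated with 50 nM CITCO (final) for 24 h at 37 C; luciferase luminescence was then read.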

[6] = qHTS assay to identify small molecule antagonists of the estrogen related receptor signaling pathway with the pleiotropic PPARgamma coactivator (PGC) from Tox21 10K library - cell viability counter screen (AID 1224840; active = well fitted cell-killing curve with a large enough effect in the repeat runs, not every such curve was filed as active; also: nearly all actives have a fitted effect of over 40% in size; also: potency is read from the fitted curve at half-maximal effect)
Outline: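 PGC/ERR cells were seeded at 2,000 cells/well and left 6 hours at 37 C/5% CO2 before pin-tool addition of compounds in DMSO. After 17.5 hours at 37 C, CellTiter-Fluor was added and fluorescence read 30 minutes later.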

[7] = qHTS assay to identify small molecule antagonists of the estrogen related receptor signaling pathway with the pleiotropic PPARgamma coactivator (PGC) from Tox21 10K library (AID 1224841; call rule not given here; also: actives are mostly falling curves and most rising ones were filed inactive; nearly all actives have a fitted effect of over 50% in size; also: potency is read from the fitted curve at half-maximal effect)
Outline: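 PGC/ERR reporter cells were seeded at 2,000 cells/well and held 6 hours at 37 C/5% CO2 before pin-tool addition of compounds in DMSO. After 18 hours at 37 C, One-Glo was added and luminescence read after 30 minutes at room temperature.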

[8] = qHTS assay to identify small molecule agonists of the estrogen related receptor signaling pathway with the pleiotropic PPARgamma coactivator (PGC) from Tox21 10K library (AID 1224842); also: nearly all actives have a fitted effect of over 15% in size
Outline: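 PGC/ERR reporter cell line, 2,000 cells per well, incubated 6 h at 37 C before 23 nL compound in DMSO was added. After 18 h at 37 C, One-Glo luminescence read following 30 min at room temperature.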

[9] = qHTS assay to identify small molecule agonists of the hypoxia (HIF-1) signaling pathway - cell viability counter screen (AID 1224844; calls by dose curve; also: nearly all actives have a fitted effect of over 50% in size)
Outline: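 HRE-bla ME-180 cells in medium with 0.5% dialyzed FBS were preincubated 5 hrs at 37C, exposed to compounds for 17 hrs, then viability was read as CellTiter-Glo luminescence after 30 min at room temperature, in the reporter wells.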

[10] = qHTS assay to identify small molecule agonists of H2AX (AID 1224845; active = well fitted activation curve with a large enough effect in the signal ratio in the repeat runs, not every such curve was filed as active; the % refers to the signal ratio)
Outline: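 Wild-type CHO-K1 cells, plated overnight, exposed 3hr at 37C to 15 concentrations (0.76% DMSO final). Lysed, then HTRF anti-pH2AX (S139) cryptate and anti-H2AX-d2 antibodies, 24 hr room temperature; 665/620 nm emission read.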

[11] = qHTS assay to identify small molecule agonists of the hypoxia (HIF-1) signaling pathway (AID 1224846; active = well fitted activation curve with a large enough effect in the signal ratio in the repeat runs, not every such curve was filed as active; the % refers to the signal ratio)
Outline: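 HRE-bla ME-180 cells (beta-lactamase reporter under hypoxia response element) were plated at 2,000 cells/well in medium with 0.5% dialyzed FBS, rested 5 hrs, then given compounds in DMSO for 17 hrs at 37C, 5% CO2. Reporter induction was read with CCF4-AM FRET substrate.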

[12] = qHTS assay to identify small molecule agonists of H2AX - cell viability counter screen (AID 1224847; calls by dose curve; also: top concentration of the series differs between compounds; nearly all actives have a fitted effect of over 30% in size)
Outline: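 Compounds tested at 15 concentrations were incubated 3 hr at 37C with wild-type CHO-K1 cells; cellular ATP-based luminescence (CellTiter-Glo) indicated viability.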

[13] = qHTS assay to identify small molecule antagonists of the estrogen related receptor (ERR) signaling pathway from Tox21 library (AID 1224848); also: nearly all actives have a fitted effect of over 50% in size; also: potency is read from the fitted curve at half-maximal effect
Outline: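 Luminescent reporter read-out (ONE-Glo) from NTP's ERR cell line after 18 h treatment at 37 C with DMSO-dissolved Tox21 compounds; cells pre-plated 6 h beforehand at 2,000 per well.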

[14] = qHTS assay to identify small molecule agonists of the estrogen related receptor (ERR) signaling pathway from Tox21 library (AID 1224849; calls by dose curve; also: nearly all actives have a fitted effect of over 15% in size); details: ERR reporter cell line, ONE-Glo luciferase, 18 h; at 92.4 µM (top of the series)
Outline: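 ERR reporter cell line (NTP) seeded, rested 6 h at 37 C/5% CO2, then pinned with Tox21 compounds in DMSO. After 18 h at 37 C, ONE-Glo luciferase luminescence was read following 30 min at room temperature.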

[15] = qHTS RealTime-Glo MT Cell Viability Assay in HepG2 cells - 24 hour (AID 1224867); also: nearly all actives have a fitted effect of over 50% in size
Outline: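 Real-time, nonlytic viability: 600 HepG2 cells/well mixed with NanoLuc enzyme plus prosubstrate; 5 h settle, compound (DMSO) added by pintool; luminescence monitored over 40 h at 37 C.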

[16] = qHTS RealTime-Glo MT Cell Viability Assay in HEK293 cells - 32 hour (AID 1224868); also: nearly all actives have a fitted effect of over 50% in size; also: potency is read from the fitted curve at half-maximal effect
Outline: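 Cells + reagent dispensed (600 cells/well, HEK293) → 5 h at 37 C/5% CO2 → 23 nL compound in DMSO pinned → 40 h at 37 C → luminescence read at 0, 8, 16, 24, 32, 40 h.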

[17] = A CellTox Green Cytotoxicity Assay to monitor cytotoxicity in HEK293 cells - 0 hour (AID 1224869); also: nearly all actives have a fitted effect of over 50% in size; also: potency is read from the fitted curve at half-maximal effect
Outline: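 HEK293 cells premixed with CellTox Green dye were seeded at 600 cells/well and left 5 h at 37 C/5% CO2 before pin transfer of 23 nL compound in DMSO. Fluorescence from dye bound to dead-cell DNA was read during 40 h treatment.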

[18] = molecular target: Nuclear receptor subfamily 1 group I member 3 (Homo sapiens) (UniProt Q14994); experiment: qHTS assay to identify small molecule agonists of the constitutive androstane receptor (CAR) signaling pathway (AID 1224839); also: nearly all actives have a fitted effect of over 15% in size; also: potency is read from the fitted curve at half-maximal effect;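 as to activation: HepG2 cells stably carrying human CAR and a CYP2B6 luciferase reporter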
Outline: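 Compounds tested at 15 concentrations on HepG2 cells stably harbouring hCAR and CYP2B6-2.2kb reporter constructs, co-treated with PK11195 (0.75 uM final), 24 h at 37 C; luminescent reporter signal quantified.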

[19] = molecular target: Thyrotropin receptor (Homo sapiens) (UniProt P16473); experiment: qHTS assay to identify small molecule agonists of the thyroid stimulating hormone receptor (TSHR) signaling pathway (AID 1224843; calls by dose curve; also: nearly all actives have a fitted effect of over 45% in size)
Chain of Thyrotropin receptor (Homo sapiens) (P16473 whole entry, looked up): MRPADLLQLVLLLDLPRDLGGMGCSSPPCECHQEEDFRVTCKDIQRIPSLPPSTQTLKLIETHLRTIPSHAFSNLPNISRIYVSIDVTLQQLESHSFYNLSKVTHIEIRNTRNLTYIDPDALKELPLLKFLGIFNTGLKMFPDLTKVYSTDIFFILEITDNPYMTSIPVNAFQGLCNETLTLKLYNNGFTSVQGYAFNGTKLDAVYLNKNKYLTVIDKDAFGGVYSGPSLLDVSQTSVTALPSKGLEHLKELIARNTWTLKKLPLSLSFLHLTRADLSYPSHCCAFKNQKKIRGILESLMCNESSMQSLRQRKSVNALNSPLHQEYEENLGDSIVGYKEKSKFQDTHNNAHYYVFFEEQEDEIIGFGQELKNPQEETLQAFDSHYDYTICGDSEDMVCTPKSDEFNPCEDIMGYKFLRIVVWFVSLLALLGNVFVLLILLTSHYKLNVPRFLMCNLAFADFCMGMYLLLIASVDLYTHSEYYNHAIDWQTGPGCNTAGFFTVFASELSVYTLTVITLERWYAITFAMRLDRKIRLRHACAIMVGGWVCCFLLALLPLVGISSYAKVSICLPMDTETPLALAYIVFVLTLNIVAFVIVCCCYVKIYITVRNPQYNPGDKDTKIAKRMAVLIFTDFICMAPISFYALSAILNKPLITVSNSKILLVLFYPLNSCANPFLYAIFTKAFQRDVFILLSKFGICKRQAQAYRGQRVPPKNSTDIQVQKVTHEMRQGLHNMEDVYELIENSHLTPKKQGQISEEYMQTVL
Outline: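 Steps: seed 800 TSHR-HEK293 cells per well; add test compound and hold 30 min at ambient temperature; dispense cAMP-d2 then anti-cAMP cryptate; incubate 1 h at ambient; measure fluorescence intensity.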
% is scaled to controls: 0 for no effect and ±100 for the full control effect.

CC1=C(/C=C/C(C)=C/C=C/C(C)=C/CO)C(C)(C)CCC1
inactive: Potency [1] | Potency [2] | Potency [3] | Potency [4] | Potency [5] | Potency [6] | Potency [7] | Potency [8] | Potency [9] | Potency [10] | outcome [11] | Potency [12] | Potency [13] | activity change, positive = activation [14] -2.72% and -18.5% | Potency [15] | Potency [16] | Potency [17]

CCCCC(CC)COC(=O)CCCCCCCC(=O)OCC(CC)CCCC (stereo not drawn)
inactive: Potency [2] | Potency [18] | Potency [8] | Potency [19] | Potency [9] | Potency [10] | outcome [11] | Potency [12] | activity change, positive = activation [14] -81.2% and -2.38% | Potency [15]
24.3 µM (active) and inactive: Potency [5] | Potency [7]
17.2 µM (active) and inactive: Potency [1]
6.17 µM (active) and inactive: Potency [16]
54.9 µM (active) and inactive: Potency [17]
8.63 µM (active) and inactive: Potency [6]
7.7 µM (active) and inactive: Potency [13]

CCCCOCCOCCOC(=O)CCCCC(=O)OCCOCCOCCCC
inactive: Potency [1] | Potency [2] | Potency [3] | Potency [4] | Potency [5] | Potency [18] | Potency [6] | Potency [9] | Potency [10] | outcome [11] | Potency [12] | Potency [15] | Potency [17]

OC1CCCC1
inactive: Potency [1] | Potency [3] | Potency [4] | Potency [5] | Potency [18] | Potency [6] | Potency [7] | Potency [8] | Potency [19] | Potency [9] | Potency [10] | outcome [11] | Potency [12] | Potency [13] | activity change, positive = activation [14] 4.85% and 0.946% | Potency [15] | Potency [16] | Potency [17]

CCCCC(CC)COC(=O)/C=C\C(=O)OCC(CC)CCCC (stereo not drawn)
inactive: Potency [1] | Potency [3] | Potency [4] | Potency [5] | Potency [6] | Potency [7] | Potency [8] | Potency [19] | Potency [9] | Potency [10] | outcome [11] | Potency [12] | Potency [13] | activity change, positive = activation [14] -6.56% and 3.66% | Potency [15] | Potency [17]
active: Potency [18] 61.1 µM

Oc1ccc2ccccc2c1N=Nc1ccccc1
active: Potency [1] 27.3 µM | Potency [2] 12.6 µM and 22.4 µM | Potency [3] 48.5 µM and 30.6 µM | Potency [4] 30.6 µM | Potency [18] 30.6 µM and 21.7 µM
inactive: Potency [5] | Potency [19] | Potency [9] | Potency [10] | outcome [11] | Potency [15] | Potency [16] | Potency [17]

O=[N+]([O-])C(CO)(CO)CO
inactive: Potency [1] | Potency [2] | Potency [3] | Potency [4] | Potency [6] | Potency [7] | Potency [8] | Potency [19] | Potency [9] | Potency [10] | outcome [11] | Potency [12] | Potency [13] | activity change, positive = activation [14] 10.1% and 10.2% | Potency [15] | Potency [17]

CNC[C@H](O)[C@@H](O)[C@H](O)[C@H](O)CO
inactive: Potency [1] | Potency [2] | Potency [3] | Potency [4] | Potency [5] | Potency [18] | Potency [6] | Potency [19] | Potency [9] | Potency [10] | Potency [12] | Potency [15] | Potency [17]

O=C(Oc1ccccc1)c1ccc(O)cc1
inactive: Potency [1] | Potency [3] | Potency [4] | Potency [6] | Potency [19] | Potency [9] | Potency [10] | outcome [11] | Potency [15] | Potency [17]
active: Potency [2] 35.8 µM and 35.6 µM

CC1=CC[C@H]2C[C@@H]1C2(C)C
inactive: Potency [1] | Potency [2] | Potency [3] | Potency [4] | Potency [6] | Potency [19] | Potency [9] | Potency [10] | outcome [11] | Potency [12] | Potency [15] | Potency [17]

OC[C@@H](O)[C@@H](O)[C@H](O)[C@@H](O)CO
inactive: Potency [1] | Potency [2] | Potency [3] | Potency [4] | Potency [6] | Potency [7] | Potency [8] | Potency [19] | Potency [9] | Potency [10] | outcome [11] | Potency [12] | Potency [13] | activity change, positive = activation [14] 3.67% and 4.92% | Potency [15] | Potency [17]

CCc1ccc(O)cc1
inactive: Potency [1] | Potency [3] | Potency [4] | Potency [5] | Potency [18] | Potency [6] | Potency [7] | Potency [8] | Potency [19] | Potency [9] | Potency [10] | outcome [11] | Potency [12] | Potency [13] | activity change, positive = activation [14] 0.519% and 6.7% | Potency [15] | Potency [17]

CS(=O)(=O)c1ccc([C@@H](O)[C@@H](CO)NC(=O)C(Cl)Cl)cc1
inactive: Potency [1] | Potency [2] | Potency [3] | Potency [4] | Potency [5] | Potency [18] | Potency [6] | Potency [9] | Potency [10] | Potency [12] | Potency [15] | Potency [16] | Potency [17]
